Results as given in PubChem BioAssay AID1851 (National Center for Advancing Translational Sciences (NCATS), 2009).
The whole screen tested about 16,000 compounds, of which about 5,700 (36%) were called active. About 24% were inconclusive and are not listed. Calls follow the shape of the dose curve; as a rule, active = well fitted curve in the direction sought with a large enough effect; inconclusive = small, poorly fitted or top-dose-only effect, or effect the other way; inactive = no such curve, though single readings can be large or run the other way. Some of the results follow.

molecular target: Cytochrome P450 1A2 (Homo sapiens) (UniProt P05177); experiment: Cytochrome panel assay with activity outcomes; details: recombinant CYP, pro-luciferin dealkylation, luminescence, p450-cyp1a2; series mostly up to 57.1 µM
% is scaled to controls: 0 for no effect and ±100 for the full control effect.

Cytochrome P450 1A2 (Homo sapiens), sequence (P05177 whole entry, looked up): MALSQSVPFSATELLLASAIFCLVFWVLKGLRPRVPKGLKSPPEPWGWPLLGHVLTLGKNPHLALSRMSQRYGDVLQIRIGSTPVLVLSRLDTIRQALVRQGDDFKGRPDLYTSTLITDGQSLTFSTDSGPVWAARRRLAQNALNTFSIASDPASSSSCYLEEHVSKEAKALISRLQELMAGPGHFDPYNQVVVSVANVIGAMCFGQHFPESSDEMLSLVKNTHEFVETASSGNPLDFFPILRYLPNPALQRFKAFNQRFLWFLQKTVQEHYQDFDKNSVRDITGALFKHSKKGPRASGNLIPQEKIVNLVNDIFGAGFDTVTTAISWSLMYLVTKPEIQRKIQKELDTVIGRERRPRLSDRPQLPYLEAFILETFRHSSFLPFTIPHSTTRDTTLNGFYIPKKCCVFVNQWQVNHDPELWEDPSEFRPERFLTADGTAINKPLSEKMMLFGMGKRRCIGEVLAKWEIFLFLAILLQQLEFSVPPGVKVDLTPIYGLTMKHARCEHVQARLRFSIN

AC50, active:
O=C(NC(=S)Nc1ccc2c(c1)OCO2)c1ccccc1 2.82 µM
C=CCNc1nc(SCC=C)nc2ccsc12 0.501 µM
Cc1ccc(N2C(=O)C(Cl)=C(NCc3ccccc3)C2=O)c(C)c1 11.2 µM
COC(=O)[C@@H]1C[C@H]1[C@@H](NC(=O)c1cnccn1)c1ccccc1 12.6 µM
Cc1cc(C(C#N)c2cccc(Cl)c2)n2ncnc2n1 (stereo not drawn) 5.01 µM
O=C(Nc1nnc(C2CC2)s1)c1ccncc1 12.6 µM
CCOC(=O)c1sc2nc3c(cc2c1N)COC(C)(CC)C3 (stereo not drawn) 25.1 µM
CCCN(/C=N/c1sc2c(c1C#N)CCCCC2)CCC 14.1 µM
O=c1c(-c2ccc(O)cc2)coc2cc(O)ccc12 15.8 µM
O=C(Oc1ccccc1)N1CCC[C@@]2(CCN(c3ncccn3)C2)C1 12.6 µM
CCn1c(=O)[nH]c2ccccc2c1=O 1.78 µM
CN(Cc1ccco1)c1ncnc2ccc(-c3cccc(NS(C)(=O)=O)c3)cc12 0.398 µM
CCn1nnnc1SCC(=O)c1ccc2c(c1)OCCO2 8.91 µM
COc1c(Cl)cc(Cl)cc1CNCCNCC(C)O (stereo not drawn) 11.2 µM
CN(C)C(=O)c1ccc(-c2nccc(-n3ccnc3)n2)cc1 15.8 µM
Cc1cc2cc3c(C)cc(=O)oc3c(C)c2o1 1 µM
CC(C)(C)c1ccccc1OCCN1CCCC1 15.8 µM
O=c1c(-c2cccc(F)c2)nc2cncnc2n1C1CC1 1.58 µM
Cn1c(=O)c(-c2ccc(Cl)cc2)nc2cnc(N3CCOCC3)nc21 2.51 µM
Cn1c(=O)c(-c2ccc(F)cc2)nc2cnc(N3CCOCC3)nc21 2.51 µM
COC(=O)C1=C(NC(=O)c2cccc(OC)c2)CCS1 3.16 µM
O=C(OCC(=O)c1cccs1)c1cccc(C(=O)OCC(=O)c2cccs2)n1 15.8 µM
Cc1cccc(CNc2cc(-c3ccc(N(C)C)cc3)ncn2)c1 1 µM
CCOC(=S)NC(=O)c1sc2ccccc2c1Cl 1.58 µM
COc1ccc(Oc2ncc3nc(-c4cn(C)c5ccccc45)c(=O)n(C4CC4)c3n2)cc1 12.6 µM
OCCNc1nc(SCc2ccccc2)nc2sc3c(c12)CCC3 1 µM
c1ccc2nc(-c3ccncc3)ccc2c1 1 µM

AC50, inactive:
Cc1ccc(C2/C(=C(/O)c3ccc(Cl)cc3)C(=O)C(=O)N2CC2CCCO2)o1 (stereo not drawn)
CC(=O)NNC(=O)C(O)(c1ccccc1)c1ccccc1
COc1ccc(CCNC[C@H](O)c2ccc(O)cc2)cc1OC
Cc1c(N(C)CS(=O)(=O)O)c(=O)n(-c2ccccc2)n1C
CCCOc1ccc(C(=O)NNC(=S)NC(=O)CC)cc1
CCOC(=O)c1cc(-c2ccccc2)sc1NC(=O)C(C)(C)C
CCSc1nc2sc3c(c2c(=O)[nH]1)CC(C)(CC)OC3 (stereo not drawn)
CC[C@]1(c2ncc[nH]2)Cc2ccccc2O1
O=C(C1CCN(S(=O)(=O)c2cccc3nsnc23)CC1)N1CCN(c2ccccc2F)CC1
CC(C)(C)n1nnnc1C(c1cccnc1)N(Cc1ccccc1)Cc1ccco1 (stereo not drawn)
CCCC(=O)Nc1ccc2nc(SCC(=O)Nc3ccc(N4CCOCC4)c(Cl)c3)sc2c1
CC(=O)Nc1ccc(N2C(=O)CC(c3ccccc3)CC2=O)cc1
C1CNCCOCCNCCN1
CC1=NN(c2ccccc2)C(=O)/C1=C\c1c(C)[nH]n(-c2ccccc2)c1=O
CCCNC(=O)N1CCC(C(=O)c2ccc(F)cc2)CC1
CCc1nc2cc(CC(=O)O)ccc2o1
N#Cc1c(N2CCN(C(=O)c3ccccc3Cl)CC2)nc(-c2ccccc2)c2c1CCCC2
COC(=O)N1CCC2(CC1)CN(c1cccc(-c3ccccc3)c1)C2
CC(=O)N1CC2(CC2)CC1c1ccccc1 (stereo not drawn)
Cc1ccccc1OCC(O)Cn1c(NCc2ccccc2)nc2c1c(=O)[nH]c(=O)n2C (stereo not drawn)
O=C(CN(c1ccccc1)S(=O)(=O)c1ccccc1[N+](=O)[O-])NN=C1CCCCCCC1
CCN(CC)c1ccc(SS(=O)(=O)O)cc1
Cc1nc2nc(C)c(CCC(=O)NCCCN3CCN(c4cccc(Cl)c4)CC3)c(C)n2n1
CC(=O)Nc1ccc(OC[C@@H](O)CNC(C)C)cc1
O=C(c1cccc(F)c1)N1CCC2(CCCN(Cc3nccs3)C2)CC1

activity, negative = inhibition, inactive:
C[C@@H]1CC[C@@H]2C(=O)N3[C@@H](CC[C@@H](C)[C@@H]3c3ccc(-c4ccco4)cc3)C(=O)N2[C@H]1c1ccc(-c2ccco2)cc1 -4.34% [at 11.4 µM]
N#C/C(=C\Nc1ccccn1)C(=O)c1ccco1 -22.9% [at 11.4 µM]
CCCNC(=O)OC[C@@H]1O[C@H](CCO/N=C(\C)CCN2CCc3nc(CC)c(CC)cc3C2)C=C[C@@H]1Oc1ccc(OC)cc1 -0.5% [at 11.4 µM]
Nc1ncnc2nn([C@H]3O[C@@H](CO)[C@@H](O)[C@H]3O)nc12 -11.4% [at 11.4 µM]
CC(=O)OC[C@H]1O[C@@H](O/N=C2/[C@H]3O[C@@H]3[C@@H](O)[C@H]3[C@H]2CCn2c(=O)n(-c4ccccc4)c(=O)n23)[C@H](OC(C)=O)[C@@H](OC(C)=O)[C@@H]1OC(C)=O 1.98% [at 11.4 µM]
CC(C)(C)N1C(=O)[C@@H]2[C@H]3C(=CC[C@H]2C1=O)C(=O)[C@H]1O[C@H]1[C@H]3O -0.944% [at 11.4 µM]
C[C@@H](c1ccccc1)N1C(=O)[C@H]2[C@H]3[C@H](O)[C@H](O)C/C(=N/OCc4ccccc4)[C@@H]3CC[C@@H]2C1=O -7.71% [at 11.4 µM]
O=C(O)[C@@H](O)Cc1ccccn1 -9.06% [at 11.4 µM]
O=C(O)c1ccc(C(=O)c2ccccc2C(=O)O)cc1C(=O)O 2.76% [at 11.4 µM]
C[C@]12CC[C@H]3c4ccc(OC[C@H]5CO5)cc4CC[C@H]3[C@H]1CC[C@@H]2O -8.48% [at 11.4 µM]
CO[C@H]1COC(=O)CCC[C@H](C)[C@H](OC)COC(=O)C/C=C\[C@@H]1C -3.93% [at 11.4 µM]
